PubChem BioAssay
The source made the active and inactive calls.

Key:
[1] = tested on: XIP peptide (Xip251-270) binding; assay: XIP fragment 251-270 binding compounds – biochemical, small-molecule microarray, fluorescence 635/667 nm, 0.1 µg/mL protein, primary screen (AID 1182); conditions: fluorescent protein binding, 635 nm, higher = more signal, called active from +8 up or from −8 down
XIP peptide (Xip251-270) = assay: compounds binding XIP fragment 251-270 – biochemical, small-molecule microarray, fluorescence 635/667 nm, 0.5 µg/mL protein, primary screen (AID 1183); conditions: fluorescence 635 nm, higher = more signal
[2] = blood-stage malaria parasite viability loss – strain 3D7, DAPI fluorescence, 100 nL, primary screen (AID 1184);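 note: parasites grown inside human red blood cells in medium with human serum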; conditions: P. falciparum 3D7 growth, 3 d, higher = more signal
[3] = target: Homeobox protein Hox-A13 (Mus musculus) (UniProt Q62424); assay: disruptors of Hoxa13 oligonucleotide interaction – biochemical, fluorescence polarization, labeled oligonucleotide, primary screen (AID 1185); conditions: Hoxa13:DNA binding, 15 min, higher = more signal, called active from +8 up or from −8 down
Homeobox protein Hox-A13 (Mus musculus), sequence (Q62424 whole entry, looked up): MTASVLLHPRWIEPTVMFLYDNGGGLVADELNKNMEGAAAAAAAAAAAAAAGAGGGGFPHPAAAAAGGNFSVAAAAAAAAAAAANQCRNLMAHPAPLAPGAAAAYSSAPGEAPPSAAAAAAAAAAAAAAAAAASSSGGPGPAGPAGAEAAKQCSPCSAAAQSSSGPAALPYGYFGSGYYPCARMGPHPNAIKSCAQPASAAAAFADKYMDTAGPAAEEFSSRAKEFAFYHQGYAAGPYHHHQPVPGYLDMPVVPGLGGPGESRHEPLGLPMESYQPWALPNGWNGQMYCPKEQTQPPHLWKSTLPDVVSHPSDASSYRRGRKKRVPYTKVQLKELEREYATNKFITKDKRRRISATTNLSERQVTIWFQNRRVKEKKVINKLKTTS

SMILES	composite z-score [1]	composite z-score (XIP peptide (Xip251-270))	z-score [2]	z-score [3]
O=C1C[C@@H](O)[C@@H](O)[C@@H]2[C@@H]3C(=O)N(Cc4ccccc4)C(=O)[C@@H]3CC[C@@H]12	0.245 (inactive)	0.5	0.328	-0.967 (inactive)
CO[C@H]1COC(=O)CC=C[C@@H](C)[C@H](OC)COC(=O)CCC[C@@H]1C	-0.283 (inactive)	-0.15	0.0095	-0.51 (inactive)
CCOC(=O)[C@H](CC(C)C)NC(=O)CCC1CC(OC(=O)NCc2cccc3ccccc23)CC2(CCCC(COC(=O)NCCC(C)C)O2)O1 (stereo partly drawn)	-0.299 (inactive)	0.434	-0.267	-6.1 (inactive)
COc1ccc(O[C@@H]2[C@H](O)CO[C@@H]2C=Cc2ccccc2)cc1	0.196 (inactive)	0.592	-0.971	-0.162 (inactive)
COc1ccc(O[C@H]2C=C[C@@H](c3ccccc3)O[C@@H]2CON=CC[C@@H]2C=C[C@H](OC(C)=O)[C@@H](COC(C)=O)O2)cc1	0.21 (inactive)	-0.104	-0.483	-4.06 (inactive)
O=C1C[C@@H](O)[C@@H](O)[C@@H]2[C@@H]3C(=O)N(Cc4ccc5c(c4)OCO5)C(=O)[C@@H]3CC[C@H]12	0.245 (inactive)	0.0056	1.57	-0.523 (inactive)
CC(=O)OC[C@H]1O[C@@H](ON=C(C)CCN2CCCc3nc(C)c(C)cc32)[C@H](OC(C)=O)[C@@H](OC(C)=O)[C@@H]1OC(C)=O	-0.444 (inactive)	0.667	-1.3	-5.84 (inactive)
CC(C)CON=C1C[C@@H](O)[C@@H](O)[C@@H]2[C@@H]3C(=O)N(c4ccc(F)cc4F)C(=O)[C@@H]3CC[C@H]12	0.0163 (inactive)	0.37	0.0017	-0.224 (inactive)
CCOC(=O)[C@H](Cc1ccccc1)NC(=O)CCC1CC(OC(=O)NCc2ccc3c(c2)OCO3)CC2(CCCC(COC(=O)NCCc3ccccc3OC)O2)O1 (stereo partly drawn)	0.581 (inactive)	0.798	-1.78	-4 (inactive)
C=CC[C@@H]1C=C[C@H](ON=C(C)CCN2CCc3nc(-c4ccccc4)c(-c4ccccc4)cc3C2)[C@@H](CO)O1	0.957 (inactive)	0.58	-0.0674	-5.72 (inactive)
COC(=O)CC=C[C@@H](C)[C@@H](C=NOC[C@H]1O[C@H](c2ccccc2)C=C[C@@H]1Oc1ccc(OC)cc1)OC	0.0079 (inactive)	-0.294	0.201	-2.94 (inactive)
O=C1C=C[C@@H](O)[C@@H]2[C@@H]3C(=O)N(C[C@@H]4CCCO4)C(=O)[C@@H]3CC[C@@H]12	0.179 (inactive)	0.119	0.0136	0.112 (inactive)
CC(C)(C)N1C(=O)[C@H]2[C@H]3[C@H](O)[C@H](O)CC(=O)[C@@H]3CC[C@H]2C1=O	-0.138 (inactive)	0.419	-0.507	-0.472 (inactive)
CC(CCN1CCCc2nc(C)c(C)cc21)=NO[C@@H](C)c1cc(-c2c(C)cc(C)cc2C)no1	0.268 (inactive)	0.567	-1.36	-3.46 (inactive)
COCCNC(=O)OCC1CCCC2(CC(OC(=O)NCc3ccc4c(c3)OCO4)CC(CCC(=O)N[C@@H](C)C(=O)OC)O2)O1 (stereo partly drawn)	0.412 (inactive)	0.623	-2	-6.4 (inactive)
O=C(NN=C1C[C@@H](O)[C@@H](O)[C@@H]2[C@@H]3C(=O)N(C4CCCCC4)C(=O)[C@@H]3CC[C@H]12)OCc1ccccc1	-0.142 (inactive)	0.109	-0.0276	-5.03 (inactive)

SMILES	composite z-score [1]	composite z-score (XIP peptide (Xip251-270))	z-score [2]	z-score [3]
CO[C@H]1COC(=O)[C@@H](C)COC(=O)[C@H](C)NC(=O)CC=C[C@H]1C	-0.166 (inactive)	0.564	-0.455	-0.236 (inactive)
CC(C)(C)N1C(=O)[C@H]2[C@H]3[C@H](O)[C@H](O)CC(=NOCc4ccccc4)[C@H]3CC[C@H]2C1=O	0.082 (inactive)	-0.112	0.195	-4.16 (inactive)
COc1ccc(O[C@H]2C=C[C@@H](c3ccccc3)O[C@@H]2CON=C(C)CCN2CCc3nc(-c4ccccc4)c(-c4ccccc4)cc3C2)cc1	0.276 (inactive)	0.445	-0.553	-1.81 (inactive)
CO[C@@H]1COC(=O)[C@H](CCSC)NC(=O)CC=C[C@@H](C)COC(=O)CCC[C@H]1C	1.2 (inactive)	0.929	-0.766	-2.31 (inactive)
COc1ccc(O[C@H]2C=C[C@@H](c3ccccc3)O[C@@H]2CON=C(C)C)cc1	0.862 (inactive)	0.267	0.894	2.39 (inactive)
Cc1ccc(S(=O)(=O)OC[C@H]2CN3[C@H](c4ccc(Br)cc4)[C@@H](C)CC[C@H]3C(=O)O2)cc1	0.225 (inactive)	0.564	0.565	-5.13 (inactive)
COc1cccc([C@H]2Oc3ccc(OC)cc3C(=NOC[C@@H](C)[C@H](OCc3ccccc3)C(C)C)[C@@H]2O)c1	0.305 (inactive)	-0.724	-0.157	-0.308 (inactive)
CCCCC#C[C@@H]1C=C[C@H](Oc2ccc(C(=O)OC)cc2)[C@@H](COC(=O)OCC)O1	-0.464 (inactive)	0.522	-0.332	-5.73 (inactive)
Cc1cc2c(nc1C)CCCCN2CC(C)ON=C[C@@H](C)[C@H](OCc1ccccc1)C(C)C (stereo partly drawn)	-0.398 (inactive)	-0.0948	-0.109	-3.66 (inactive)
CCOC(=O)CCN1C(=O)[C@H]2[C@H]3[C@H](O)[C@H](O)CC(=NOCC(C)C)[C@H]3CC[C@H]2C1=O	0.289 (inactive)	0.158	1.2	0.737 (inactive)
CCOC(=O)NN=C1C[C@@H](O)[C@@H](O)[C@@H]2[C@@H]3C(=O)N(c4cccc(Oc5ccccc5)c4)C(=O)[C@@H]3CC[C@@H]12	0.187 (inactive)	0.651	-0.512	-4.18 (inactive)
CCOC(=O)[C@H](CC(C)C)NC(=O)CCC1CC(OC(=O)NCc2cccc3ccccc23)CC2(CCCC(COC(=O)NCC3CCCCC3)O2)O1 (stereo partly drawn)	-0.145 (inactive)	0.539	-2.01	-4.22 (inactive)
CCCCC#C[C@@H]1C=C[C@H](OC(C)=O)[C@@H](COC(C)=O)O1	1.45 (inactive)	0.641	0.247	-4.35 (inactive)
CCOC(=O)NN=C1C[C@@H](O)[C@@H](O)[C@@H]2[C@@H]3C(=O)N(Cc4ccc5c(c4)OCO5)C(=O)[C@@H]3CC[C@H]12	2.21 (inactive)	-0.437	-0.948	-0.227 (inactive)
C#CCCCON=C1C[C@@H](O)[C@@H](O)[C@@H]2[C@@H]3C(=O)N(c4ccc(F)cc4F)C(=O)[C@@H]3CC[C@H]12	1.55 (inactive)	0.683	-0.0103	-0.42 (inactive)
CCOC(=O)[C@H](Cc1ccccc1)NC(=O)CCC1CC(OC(=O)NCCc2ccc(F)cc2)CC2(CCCC(COC(=O)NCCc3ccccc3OC)O2)O1 (stereo partly drawn)	-0.157 (inactive)	0.525	-1.94	-2.27 (inactive)
